Results as given in PubChem BioAssay (NCATS).
Inconclusive results are not listed. Calls of active or inactive are those of the source. Unless noted, the call rests on the fitted dose curve; in most records, active means well fitted curve in either direction with a large enough effect (not every such curve was filed as active); inconclusive means small, poorly fitted or top-dose-only effect, or another doubt; inactive means flat fitted curve, though single readings scatter.

Key:
[1] = molecular target: Lysosomal acid glucosylceramidase (Homo sapiens) (UniProt P04062); assay: Glucocerebrosidase-p2 (AID 348; in the data active means potency below about 10 µM; further: potency means the concentration at half of the fitted maximal effect); settings: purified GBA, blue fluorogenic substrate, 40 min
Procedure, shortened: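 Compounds titrated from 0.6 nM upwards against 0.2 nM enzyme in pH 5.9 citric acid/KH2PO4, taurocholate, tween-20; blue fluorogenic substrate 80 uM, 40 min room temperature, stopped and read Ex 365/Em 440 for AC50.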

[2] = AP1 Signaling Pathway (AID 357); settings: ME-180 AP-1-bla reporter, EGF-induced, beta-lactamase ratio, 5 h; at 7.69 µM (top of the series) unless noted;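 further: ME-180 reporter cells stimulated with EGF at its EC50 level; on the % scale 0 is the no-effect control and ±100 the full control effect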
Procedure, shortened: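 AP-1-bla ME-180 cells, Opti-MEM + 0.5% dialyzed FBS, plated overnight 37 °C. Cpd titration + EC50 EGF, 5 h 37 °C. CCF4 2.5 h RT; ex 405, em 460/530 ratio → %activity, AC50.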

[3] = molecular target: Cytochrome P450 1A2 (Homo sapiens) (UniProt P05177); assay: p450-cyp1a2 (AID 410; calls by dose curve; further: potency means the concentration at half of the fitted maximal effect;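 on activity change, negative = inhibition: -100% = full effect of reference inhibitor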); settings: recombinant CYP1A2, luciferin-ME demethylation, luminescence; series mostly up to 57 µM
Procedure, shortened: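 Luminescent readout of luciferin formed from Luciferin-ME by human CYP1A2; data normalized against complete inhibition by 57 uM furafylline. Enzyme 20nM, substrate 100uM at Km, 100mM KPO4 buffer, 60 min reaction at room temperature.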

[4] = NFAT Signaling Pathway (AID 444); settings: Jurkat NFAT-bla M1, carbachol, beta-lactamase ratio, 5 h; at 7.69 µM (top of the series) unless noted;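 further: carbachol stimulus at about its EC50 of 1 µM final; on the % scale 0 is the no-effect control and ±100 the full control effect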
Procedure, shortened: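 Jurkat cells carrying an NFAT-driven β-lactamase reporter and co-transfected muscarinic M1 receptor were treated with compound plus carbachol (1 uM final, an EC50 level) for 5 h at 37 °C. CCF4 loading followed for 1 h at RT; 460/530 nm ratio gave %activity.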

[5] = Stat Signaling Pathway (AID 446); settings: ME-180 SIE beta-lactamase reporter, IL-6 stimulated, 5 h; at 7.69 µM (top of the series) unless noted;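 further: ME-180 cervical cancer cells given 40 pM IL-6 alongside compound; SIE-controlled beta-lactamase reporter measured as 460/530 nm FRET emission ratio; on the % scale 0 is the no-effect control and ±100 the full control effect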
Procedure, shortened: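 IL-6/STAT signaling read in ME-180 cells via an SIE beta-lactamase reporter. Stimulus was 40 pM IL-6 (its AC50) for 5 hrs, so both activation and inhibition register.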

[6] = molecular target: Glucocorticoid receptor (Homo sapiens) (UniProt P04150); assay: GR-EFC Redistribution (AID 451; calls by dose curve; further: potency means the concentration at half of the fitted maximal effect); settings: CHO-K1 GR-EFC translocation, beta-gal luminescence, 2 h
Procedure, shortened: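 CHO-K1 cells stably expressing nuclear-localized β-gal enzyme acceptor and GR fused C-terminally to the enzyme donor fragment; ligand-driven nuclear translocation restores β-gal by complementation. Compounds titrated up to 46 uM final, 2 h at 37 °C; luminescence read.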

[7] = molecular target: Mitogen-activated protein kinase 10 (Mus musculus) (UniProt Q61831); assay: JNK3 AlphaScreen Assay (AID 530); settings: JNK3 lysate, c-Jun phosphorylation; series mostly up to 57.1 µM;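 further: kinase came from lysate of stimulated human HepG2 cells; signal reports phosphorylation of biotinylated GST-cJun 1-79 at Ser73 with 10 µM ATP; on the % scale 0 is the no-effect control and ±100 the full control effect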
Procedure, shortened: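 Inhibitors reduce antibody binding to phosphorylated biotin-cJun, lowering AlphaScreen luminescence. Lysates from HepG2 cells pre-activated by IL-1beta plus TNF-alpha supplied JNK3; compounds were titrated.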

[8] = molecular target: 3',5'-cyclic-AMP phosphodiesterase 4B (Homo sapiens) (UniProt Q07343); assay: qHTS Assay for Inhibitors of PDE-IV (AID 607; active means well fitted activation curve with a large enough effect in the main read-out, with a control signal flat, not every such curve was filed as active; further: % of control where 0% means no effect); settings: HEK293 ACTOne CNG channel cells, membrane potential fluorescence; series mostly up to 22.9 µM
Procedure, shortened: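 Live HEK293 cells with a modified cyclic nucleotide-gated (CNG) channel report intracellular cAMP via membrane-potential dye fluorescence (ex 535/em 590 nm). Endogenous PDE-IV was targeted. Compounds were tested at up to 22.9 uM final; RO 20-1724 100 uM served as control.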

[9] = Primary qHTS for small molecule stabilizers of the endoplasmic reticulum resident proteome: Secreted ER Calcium Modulated Protein (SERCaMP) assay (AID 1508630; active means well fitted curve in the direction sought with a large enough effect; an effect the other way counts as inactive or inconclusive; further: on the % scale 0 is the no-effect control and ±100 the full control effect); settings: SH-SY5Y GLuc-SERCaMP (Gaussia luciferase released on ER calcium loss) secretion, thapsigargin, luminescence; series mostly up to 38.4 µM
Procedure, shortened: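 GLuc-SERCaMP-expressing SH-SY5Y cells, pretreated 16 h with compound, are challenged with thapsigargin to empty ER calcium stores; after 4 h, coelenterazine is added directly to the medium and luminescence is imaged.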

[10] = molecular target: Cytochrome P450 2C9 (Homo sapiens) (UniProt P11712); assay: qHTS Assay for Inhibitors and Substrates of Cytochrome P450 2C9 (AID 883; active means well fitted curve in the direction sought with a large enough effect; an effect the other way counts as inactive or inconclusive; further: on the % scale 0 is the no-effect control and ±100 the full control effect; nearly all actives have a fitted effect of over 60% in size); settings: recombinant CYP2C9, luciferin-H luminescence, 60 min; series mostly up to 57.1 µM
Procedure, shortened: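 CYP2C9 deoxyluciferin hydroxylation, 37C, 60 min with NADPH regeneration; 10nM enzyme, 100uM Luciferin-H (KM). Glo detection reagent stopped reaction; luminescence normalized to sulphaphenazole (57uM) full inhibition.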

[11] = molecular target: Cytochrome P450 3A4 (Homo sapiens) (UniProt P08684); assay: qHTS Assay for Inhibitors and Substrates of Cytochrome P450 3A4 (AID 884; active means well fitted curve in the direction sought with a large enough effect; an effect the other way counts as inactive or inconclusive; further: on the % scale 0 is the no-effect control and ±100 the full control effect; nearly all actives have a fitted effect of over 50% in size); settings: recombinant CYP3A4, Luciferin-PPXE luminescence; series mostly up to 57.1 µM
Procedure, shortened: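 20 nM human CYP3A4 with 25 uM Luciferin-PPXE (at KM) in 200 mM KPO4, preincubated 10 min with compound; NADPH regeneration started a 60 min RT reaction. Luciferin detected by luminescence, normalized to 57 uM ketoconazole as full inhibition.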

[12] = molecular target: Cytochrome P450 2D6 (Homo sapiens) (UniProt P10635); assay: qHTS Assay for Inhibitors and Substrates of Cytochrome P450 2D6 (AID 891; active means well fitted curve in the direction sought with a large enough effect; an effect the other way counts as inactive or inconclusive;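 further: luciferin methyl ether substrate demethylated by CYP2D6 with NADPH regeneration; on the % scale 0 is the no-effect control and ±100 the full control effect; nearly all actives have a fitted effect of over 60% in size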); settings: recombinant CYP2D6, luciferin-ME EGE luminescence; series mostly up to 57.1 µM
Procedure, shortened: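 Human CYP2D6 (5 nM) with 30 uM Luciferin-ME EGE (at Km) in 100 mM KPO4, compound preincubated 10 min, then NADPH regeneration system for 60 min at room temperature. Luciferin read by luminescence; normalized to 1.43 uM quinidine.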

[13] = molecular target: Cytochrome P450 2C19 (Homo sapiens) (UniProt P33261); assay: qHTS Assay for Inhibitors and Substrates of Cytochrome P450 2C19 (AID 899; active means well fitted curve in the direction sought with a large enough effect; an effect the other way counts as inactive or inconclusive; further: on the % scale 0 is the no-effect control and ±100 the full control effect; nearly all actives have a fitted effect of over 60% in size); settings: recombinant CYP2C19, luciferin-H EGE luminescence; series mostly up to 57.1 µM
Procedure, shortened: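 In 50mM KPO4, the reaction held 5nM enzyme and KM-level (10uM) Luciferin-H EGE; it ran 60 min at 37C after NADPH regeneration and a 10 min compound preincubation. Luminescence values were scaled to 57uM ketoconazole as complete inhibition.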

[14] = molecular target: Cytochrome P450 3A4 (Homo sapiens) (UniProt P08684); assay: qHTS Assay for Activators of Cytochrome P450 3A4 (AID 885; active means well fitted curve in the direction sought with a large enough effect; an effect the other way counts as inactive or inconclusive; further: nearly all actives have a fitted effect of over 65% in size; further: potency means the concentration at half of the fitted maximal effect); settings: recombinant CYP3A4, Luciferin-PPXE luminescence, 60 min; series mostly up to 57.1 µM
Procedure, shortened: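 Quantitative HTS format: compounds preincubated with 20nM human CYP3A4 and Luciferin-PPXE substrate at KM, reaction started by NADPH regeneration, stopped after 60 min, luciferase luminescence read 20 min later.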

[15] = qHTS Assay for Identification of Small Molecule Agonists for Hypoxia Response Element Signaling Pathway (AID 914; active means well fitted activation curve with a large enough effect in the signal ratio, with a control signal flat, not every such curve was filed as active; the % refers to the signal ratio; further: % of control where 0% means no effect); settings: ME-180 (cervical carcinoma) HRE-bla reporter, beta-lactamase ratio, CoCl2, 17 h; activation: stronger effect = higher value
Procedure, shortened: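 Positive modulation of EC50 CoCl2-induced hypoxia response element signaling is measured in ME-180 cells with a beta-lactamase reporter. Compounds are titrated, incubation runs 17 hours, and %Activity derives from the blue/green ratio.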

Sequence of Cytochrome P450 1A2 (Homo sapiens) (P05177 whole entry, looked up): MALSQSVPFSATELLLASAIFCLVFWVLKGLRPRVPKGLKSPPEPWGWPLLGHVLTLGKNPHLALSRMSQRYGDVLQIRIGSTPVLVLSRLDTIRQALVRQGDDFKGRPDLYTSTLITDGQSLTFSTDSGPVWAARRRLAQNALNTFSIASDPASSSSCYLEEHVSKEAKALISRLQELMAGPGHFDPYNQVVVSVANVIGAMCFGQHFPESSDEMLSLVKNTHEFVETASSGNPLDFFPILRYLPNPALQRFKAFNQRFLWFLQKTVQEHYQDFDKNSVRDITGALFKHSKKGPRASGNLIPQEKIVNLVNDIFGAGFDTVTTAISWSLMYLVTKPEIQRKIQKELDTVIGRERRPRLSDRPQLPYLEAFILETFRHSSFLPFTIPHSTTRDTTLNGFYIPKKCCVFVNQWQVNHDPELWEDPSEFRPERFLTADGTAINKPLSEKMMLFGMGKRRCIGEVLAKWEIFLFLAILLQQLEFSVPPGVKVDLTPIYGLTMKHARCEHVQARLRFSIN
Sequence of Lysosomal acid glucosylceramidase (Homo sapiens) (P04062 whole entry, looked up): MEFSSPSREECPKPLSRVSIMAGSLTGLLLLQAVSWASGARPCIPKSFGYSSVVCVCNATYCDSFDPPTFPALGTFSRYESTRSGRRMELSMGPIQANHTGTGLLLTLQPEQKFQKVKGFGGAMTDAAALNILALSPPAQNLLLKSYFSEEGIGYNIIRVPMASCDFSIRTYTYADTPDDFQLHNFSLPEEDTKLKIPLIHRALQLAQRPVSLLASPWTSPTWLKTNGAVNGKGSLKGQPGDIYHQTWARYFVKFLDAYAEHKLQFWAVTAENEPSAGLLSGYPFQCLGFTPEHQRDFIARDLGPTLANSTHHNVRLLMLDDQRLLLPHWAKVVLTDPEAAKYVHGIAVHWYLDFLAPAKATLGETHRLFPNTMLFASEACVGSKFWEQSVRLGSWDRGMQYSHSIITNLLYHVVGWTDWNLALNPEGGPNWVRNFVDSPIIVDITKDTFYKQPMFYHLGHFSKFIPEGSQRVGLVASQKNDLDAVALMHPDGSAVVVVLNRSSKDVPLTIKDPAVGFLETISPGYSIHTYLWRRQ
Sequence of Cytochrome P450 3A4 (Homo sapiens) (P08684 whole entry, looked up): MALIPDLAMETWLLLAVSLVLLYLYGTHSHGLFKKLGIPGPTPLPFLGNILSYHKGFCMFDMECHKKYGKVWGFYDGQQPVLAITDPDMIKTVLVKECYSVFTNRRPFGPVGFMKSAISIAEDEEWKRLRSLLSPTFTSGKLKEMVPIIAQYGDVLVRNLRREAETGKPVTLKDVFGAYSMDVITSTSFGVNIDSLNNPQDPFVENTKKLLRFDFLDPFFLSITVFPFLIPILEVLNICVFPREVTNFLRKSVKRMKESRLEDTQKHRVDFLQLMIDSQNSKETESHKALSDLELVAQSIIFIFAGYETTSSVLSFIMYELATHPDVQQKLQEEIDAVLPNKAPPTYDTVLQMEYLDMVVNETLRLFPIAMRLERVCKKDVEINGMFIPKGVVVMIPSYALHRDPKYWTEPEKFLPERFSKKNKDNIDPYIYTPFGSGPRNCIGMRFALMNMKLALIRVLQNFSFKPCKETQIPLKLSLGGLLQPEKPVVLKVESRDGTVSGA
Sequence of Glucocorticoid receptor (Homo sapiens) (P04150 whole entry, looked up, the tested form may be a part): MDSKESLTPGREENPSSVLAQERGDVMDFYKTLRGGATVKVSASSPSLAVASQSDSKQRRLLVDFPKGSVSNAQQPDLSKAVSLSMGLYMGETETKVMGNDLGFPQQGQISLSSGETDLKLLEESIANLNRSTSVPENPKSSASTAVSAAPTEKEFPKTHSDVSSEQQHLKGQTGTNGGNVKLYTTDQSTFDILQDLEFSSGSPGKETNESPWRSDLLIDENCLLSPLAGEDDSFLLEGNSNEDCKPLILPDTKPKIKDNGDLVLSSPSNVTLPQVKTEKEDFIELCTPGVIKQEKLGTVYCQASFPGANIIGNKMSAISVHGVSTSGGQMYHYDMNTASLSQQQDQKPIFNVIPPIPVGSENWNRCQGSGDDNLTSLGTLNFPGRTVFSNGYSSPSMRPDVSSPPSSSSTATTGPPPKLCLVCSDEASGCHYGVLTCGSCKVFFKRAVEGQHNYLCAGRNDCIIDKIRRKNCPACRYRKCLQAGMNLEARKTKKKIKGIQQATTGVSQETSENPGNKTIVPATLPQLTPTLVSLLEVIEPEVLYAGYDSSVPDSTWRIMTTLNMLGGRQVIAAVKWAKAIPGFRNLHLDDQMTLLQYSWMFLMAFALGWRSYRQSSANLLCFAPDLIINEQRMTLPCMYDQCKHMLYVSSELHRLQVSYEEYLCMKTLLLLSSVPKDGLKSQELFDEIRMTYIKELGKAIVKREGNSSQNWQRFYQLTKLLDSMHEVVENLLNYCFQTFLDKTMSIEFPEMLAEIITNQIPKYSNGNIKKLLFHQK
Sequence of 3',5'-cyclic-AMP phosphodiesterase 4B (Homo sapiens) (Q07343 whole entry, looked up): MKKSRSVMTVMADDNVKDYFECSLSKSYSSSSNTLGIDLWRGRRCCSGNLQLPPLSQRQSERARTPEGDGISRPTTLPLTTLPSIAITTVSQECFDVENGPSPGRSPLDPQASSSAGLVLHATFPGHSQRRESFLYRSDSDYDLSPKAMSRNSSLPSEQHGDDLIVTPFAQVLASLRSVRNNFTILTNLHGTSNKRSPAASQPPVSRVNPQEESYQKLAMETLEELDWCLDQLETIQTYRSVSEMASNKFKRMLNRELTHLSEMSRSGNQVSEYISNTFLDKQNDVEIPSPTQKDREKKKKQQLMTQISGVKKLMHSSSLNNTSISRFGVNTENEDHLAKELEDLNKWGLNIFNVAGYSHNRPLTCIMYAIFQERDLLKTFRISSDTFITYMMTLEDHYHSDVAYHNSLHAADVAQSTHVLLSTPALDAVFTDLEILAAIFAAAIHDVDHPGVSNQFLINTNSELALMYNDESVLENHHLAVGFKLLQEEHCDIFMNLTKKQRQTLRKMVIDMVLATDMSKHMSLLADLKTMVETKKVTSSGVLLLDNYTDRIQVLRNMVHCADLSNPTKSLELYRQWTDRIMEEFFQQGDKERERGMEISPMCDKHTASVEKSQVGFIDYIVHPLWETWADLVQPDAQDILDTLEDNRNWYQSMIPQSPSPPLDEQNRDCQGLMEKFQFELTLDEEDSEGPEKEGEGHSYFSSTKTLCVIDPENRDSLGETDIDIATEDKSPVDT
Sequence of Cytochrome P450 2C19 (Homo sapiens) (P33261 whole entry, looked up): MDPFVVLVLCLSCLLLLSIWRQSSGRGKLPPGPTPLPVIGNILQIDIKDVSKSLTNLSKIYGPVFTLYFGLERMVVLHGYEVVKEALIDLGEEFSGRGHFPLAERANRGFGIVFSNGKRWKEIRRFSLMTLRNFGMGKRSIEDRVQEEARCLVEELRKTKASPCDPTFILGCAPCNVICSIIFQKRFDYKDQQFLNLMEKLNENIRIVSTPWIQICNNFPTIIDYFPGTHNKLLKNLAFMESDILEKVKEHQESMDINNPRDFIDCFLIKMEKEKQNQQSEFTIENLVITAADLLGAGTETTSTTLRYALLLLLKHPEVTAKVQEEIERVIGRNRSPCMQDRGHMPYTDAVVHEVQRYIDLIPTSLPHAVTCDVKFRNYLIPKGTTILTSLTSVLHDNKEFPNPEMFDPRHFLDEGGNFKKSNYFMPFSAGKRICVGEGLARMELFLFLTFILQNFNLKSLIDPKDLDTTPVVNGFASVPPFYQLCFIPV
Sequence of Cytochrome P450 2D6 (Homo sapiens) (P10635 whole entry, looked up): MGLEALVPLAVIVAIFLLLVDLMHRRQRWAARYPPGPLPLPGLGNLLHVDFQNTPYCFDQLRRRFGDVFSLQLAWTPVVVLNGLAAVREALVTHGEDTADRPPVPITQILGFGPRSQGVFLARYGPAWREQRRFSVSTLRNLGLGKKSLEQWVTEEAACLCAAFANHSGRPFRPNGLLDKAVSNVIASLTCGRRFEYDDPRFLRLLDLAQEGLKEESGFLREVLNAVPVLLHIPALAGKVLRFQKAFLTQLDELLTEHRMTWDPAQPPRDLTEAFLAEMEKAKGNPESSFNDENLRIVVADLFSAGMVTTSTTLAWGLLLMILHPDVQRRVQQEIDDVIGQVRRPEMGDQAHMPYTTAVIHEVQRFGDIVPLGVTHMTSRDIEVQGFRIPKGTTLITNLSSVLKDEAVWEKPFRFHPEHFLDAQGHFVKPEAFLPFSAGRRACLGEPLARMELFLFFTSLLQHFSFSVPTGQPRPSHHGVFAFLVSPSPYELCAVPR
Sequence of Cytochrome P450 2C9 (Homo sapiens) (P11712 whole entry, looked up): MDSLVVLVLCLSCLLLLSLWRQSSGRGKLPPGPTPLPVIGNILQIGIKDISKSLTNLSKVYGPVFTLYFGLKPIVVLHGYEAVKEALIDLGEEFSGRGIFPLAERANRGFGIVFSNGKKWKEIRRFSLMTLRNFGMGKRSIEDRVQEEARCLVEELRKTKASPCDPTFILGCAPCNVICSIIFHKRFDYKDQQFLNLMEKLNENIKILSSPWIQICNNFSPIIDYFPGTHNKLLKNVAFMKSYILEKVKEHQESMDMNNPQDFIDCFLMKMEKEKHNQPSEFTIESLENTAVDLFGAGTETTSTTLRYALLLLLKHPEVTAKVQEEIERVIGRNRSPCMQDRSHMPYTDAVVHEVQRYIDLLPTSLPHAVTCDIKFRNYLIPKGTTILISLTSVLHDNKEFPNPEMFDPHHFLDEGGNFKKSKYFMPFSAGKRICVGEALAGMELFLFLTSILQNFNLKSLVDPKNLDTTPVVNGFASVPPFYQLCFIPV

COCC(=O)N1CCC2(CCCN(Cc3nccs3)C2)CC1
inactive: Potency [1] > 11.4 µM | activity change, negative = inhibition [2] -21.8% | Potency [3] | activity change, negative = inhibition [4] -25.4% | activity, negative = inhibition [5] -1.77% | Potency [6] > 46 µM | Potency [7] | Potency [8] | outcome [9]

N#Cc1cccc(NC(=O)N2CC[C@@]3(CCCN(C(=O)c4cc(C(F)(F)F)cc(C(F)(F)F)c4)C3)C2)c1
inactive: Potency [1] > 11.4 µM | activity change, negative = inhibition [2] 3.48% | Potency [3] | activity change, negative = inhibition [4] 5.16% | activity, negative = inhibition [5] -10.2% | Potency [6] > 46 µM | Potency [7] | Potency [8] | Potency [10] | Potency [11] | Potency [12] | Potency [13] | outcome [9]

CS(=O)(=O)N1CCC2(CC1)CN(c1ncccn1)C2
inactive: Potency [1] > 11.4 µM | activity change, negative = inhibition [2] -16% | Potency [3] | activity change, negative = inhibition [4] -5.62% | activity, negative = inhibition [5] 6.56% | Potency [6] > 46 µM | Potency [7] | Potency [8] | Potency [14] | outcome [9]

O=C(c1cnccn1)N1CCC2(CC1)CCN(c1ncccn1)CC2
active: Potency [14] 7.94 µM
inactive: Potency [1] > 11.4 µM | activity change, negative = inhibition [2] -5.54% | Potency [3] | activity change, negative = inhibition [4] 6.93% | activity, negative = inhibition [5] -9.82% | Potency [6] > 46 µM | Potency [7] | Potency [8] | Potency [11] | outcome [9]

COC(=O)N1CCC2(CCCN(C(c3ccccc3)c3ccccc3)C2)CC1
inactive: Potency [1] > 11.4 µM | activity change, negative = inhibition [2] 11.9% | activity change, negative = inhibition [4] -16.3% | activity, negative = inhibition [5] 13.3% | Potency [6] > 46 µM | Potency [7] | Potency [8] | Potency [14] | outcome [9]
active: Potency [3] 15.8 µM

COc1ccc(NC(=O)N2CCCC3(CCN(C(=O)c4ccco4)CC3)C2)cc1
inactive: Potency [1] > 11.4 µM | activity change, negative = inhibition [2] -17.6% | Potency [3] | activity change, negative = inhibition [4] 7.9% | activity, negative = inhibition [5] -11.8% | Potency [6] > 46 µM | Potency [7] | Potency [8] | Potency [14] | outcome [9]

O=C(c1cnccn1)N1CCC2(CC1)CCN(c1ccccc1)CC2
inactive: Potency [1] > 11.4 µM | activity change, negative = inhibition [2] -3.01% | Potency [3] | activity change, negative = inhibition [4] 9.49% | activity, negative = inhibition [5] -24.3% | Potency [6] > 46 µM | Potency [7] | Potency [8] | Potency [11] | outcome [9]

O=C(c1cnccn1)N1CCC2(CCCN(c3ccc(-c4ccccc4)cc3)C2)CC1
active: Potency [3] 25.1 µM
inactive: Potency [1] > 11.4 µM | activity change, negative = inhibition [2] -27.9% | activity change, negative = inhibition [4] -14.8% | activity, negative = inhibition [5] 8.97% | Potency [6] > 46 µM | Potency [7] | Potency [8] | outcome [9]

O=C(Nc1cccc(F)c1)N1CC[C@@]2(CCCN(S(=O)(=O)c3ccccc3)C2)C1
active: Potency [3] 15.8 µM
inactive: Potency [1] > 11.4 µM | activity change, negative = inhibition [2] -21% | activity change, negative = inhibition [4] 7.62% | activity, negative = inhibition [5] -7.95% | Potency [6] > 46 µM | Potency [7] | Potency [8] | Potency [14] | outcome [9]

COc1ccc(NC(=O)N2CC3(CCN(C(=O)c4ccncc4)CC3)C2)cc1
inactive: Potency [1] > 11.4 µM | activity change, negative = inhibition [2] 0.578% | Potency [3] | activity change, negative = inhibition [4] 10.9% | activity, negative = inhibition [5] 6.73% | Potency [6] > 46 µM | Potency [7] | Potency [8] | Potency [14] | outcome [9]

CC(C)NC(=O)N1CCCC2(CCN(C(=O)c3csnn3)CC2)C1
inactive: Potency [1] > 11.4 µM | activity change, negative = inhibition [2] 3.46% | Potency [3] | activity change, negative = inhibition [4] -7.86% | activity, negative = inhibition [5] 2.78% | Potency [6] > 46 µM | Potency [7] | Potency [8] | Potency [14] | outcome [9]

O=C(Nc1ccccc1)N1CCC2(CC1)CCN(C(=O)c1cccc(F)c1)CC2
active: Potency [3] 10 µM | Potency [14] 12.6 µM
inactive: Potency [1] > 11.4 µM | activity change, negative = inhibition [2] 2.8% | activity change, negative = inhibition [4] 14.6% | activity, negative = inhibition [5] -12.9% | Potency [6] > 46 µM | Potency [7] | Potency [8] | Potency [11] | activation [15] -13.7% | outcome [9]

Cn1cccc1C(=O)N1CCC[C@@]2(CCN(Cc3nccs3)C2)C1
inactive: Potency [1] > 11.4 µM | activity change, negative = inhibition [2] -4.63% | Potency [3] | activity change, negative = inhibition [4] 12.5% | activity, negative = inhibition [5] 9.2% | Potency [6] > 46 µM | Potency [7] | Potency [8] | Potency [14] | outcome [9]

O=C(c1cnccn1)N1CCC2(CC1)CN(c1ccccc1)C2
inactive: Potency [1] > 11.4 µM | activity change, negative = inhibition [2] -9.4% | Potency [3] | activity change, negative = inhibition [4] 14% | activity, negative = inhibition [5] -6.18% | Potency [6] > 46 µM | Potency [8] | outcome [9]

O=S(=O)(c1ccccc1)N1CCC[C@@]2(CCN(c3cccc(-c4ccccc4)c3)C2)C1
inactive: Potency [1] > 11.4 µM | activity change, negative = inhibition [2] -23.9% | activity change, negative = inhibition [4] -13.7% | activity, negative = inhibition [5] -8.6% | Potency [6] > 46 µM | Potency [7] | Potency [8] | Potency [14] | outcome [9]
active: Potency [3] 15.8 µM
